The target in assay [1] is MAP kinase-activated protein kinase 2 (Homo sapiens) (UniProt P49137). As to conditions: at 10 µM.
Assay [2] concerns the target MAP kinase-activated protein kinase 3 (Homo sapiens) (UniProt Q16644). As to conditions: at 10 µM.
Assay [3] deals with Serine/threonine-protein kinase MARK1 (Homo sapiens) (UniProt Q9P0L2). As to conditions: at 1 µM.
The target is the same in assay [4]. The settings on record: at 10 µM.
Assay [5] has as its target Dual specificity mitogen-activated protein kinase kinase 1 (Homo sapiens) (UniProt Q02750). The settings on record: at 1 µM.
For assay [6] the target is unchanged. The settings on record: at 10 µM.
Assay [7] deals with Maternal embryonic leucine zipper kinase (Homo sapiens) (UniProt Q14680). As to conditions: at 1 µM.
For assay [8] the target is unchanged. The settings on record: at 10 µM.
Assay [9] has as its target Misshapen-like kinase 1 (Homo sapiens) (UniProt Q8N4C8). The settings on record: at 1 µM.
The target is the same in assay [10]. The settings on record: at 10 µM.
The target of assay [11] is T1, Dual specificity mitogen-activated protein kinase kinase 6 (Homo sapiens) (UniProt P52564).
T1 sequence (whole entry): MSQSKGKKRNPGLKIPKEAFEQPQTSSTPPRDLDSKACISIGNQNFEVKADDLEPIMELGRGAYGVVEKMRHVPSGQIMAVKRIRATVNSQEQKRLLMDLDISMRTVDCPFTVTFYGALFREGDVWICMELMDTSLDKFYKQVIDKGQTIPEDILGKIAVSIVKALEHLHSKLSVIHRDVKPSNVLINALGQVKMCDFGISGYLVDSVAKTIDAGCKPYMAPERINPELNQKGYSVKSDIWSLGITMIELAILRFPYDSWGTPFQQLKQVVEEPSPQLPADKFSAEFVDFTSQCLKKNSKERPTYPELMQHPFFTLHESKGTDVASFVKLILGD
As to conditions: at 1 µM.

Assay [12] has as its target T1, Dual specificity mitogen-activated protein kinase kinase 6 (Homo sapiens). The settings on record: at 10 µM.
In assay [13] the target is T2, Dual specificity mitogen-activated protein kinase kinase 7 (Homo sapiens) (UniProt O14733).
T2 sequence (whole entry): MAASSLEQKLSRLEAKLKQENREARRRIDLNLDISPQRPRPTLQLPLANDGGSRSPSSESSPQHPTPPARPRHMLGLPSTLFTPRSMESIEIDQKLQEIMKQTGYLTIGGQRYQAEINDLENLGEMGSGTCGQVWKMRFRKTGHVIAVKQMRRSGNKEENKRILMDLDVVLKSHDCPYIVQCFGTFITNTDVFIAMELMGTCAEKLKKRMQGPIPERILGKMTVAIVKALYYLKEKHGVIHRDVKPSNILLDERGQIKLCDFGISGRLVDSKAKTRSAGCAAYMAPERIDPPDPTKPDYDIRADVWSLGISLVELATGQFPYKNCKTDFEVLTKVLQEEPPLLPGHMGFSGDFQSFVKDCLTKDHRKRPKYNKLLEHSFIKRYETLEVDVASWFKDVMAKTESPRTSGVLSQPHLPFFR
As to conditions: at 1 µM.

Assay [14] concerns the target T2, Dual specificity mitogen-activated protein kinase kinase 7 (Homo sapiens). The settings on record: at 10 µM.
Assay [15] addresses Myosin light chain kinase, smooth muscle (Homo sapiens) (UniProt Q15746). As to conditions: at 1 µM.
Assay [16] shares this target. As to conditions: at 10 µM.
Assay [17] deals with Mitogen-activated protein kinase kinase kinase 9 (Homo sapiens) (UniProt P80192). As to conditions: at 1 µM.
Assay [18] shares this target. The settings on record: at 10 µM.
The target of assay [19] is Serine/threonine-protein kinase MRCK alpha (Homo sapiens) (UniProt Q5VT25). The settings on record: at 1 µM.
For assay [20] the target is unchanged. The settings on record: at 10 µM.

The structures appear in SMILES notation.

Sequence of Misshapen-like kinase 1 (Homo sapiens) (Q8N4C8 whole entry, looked up): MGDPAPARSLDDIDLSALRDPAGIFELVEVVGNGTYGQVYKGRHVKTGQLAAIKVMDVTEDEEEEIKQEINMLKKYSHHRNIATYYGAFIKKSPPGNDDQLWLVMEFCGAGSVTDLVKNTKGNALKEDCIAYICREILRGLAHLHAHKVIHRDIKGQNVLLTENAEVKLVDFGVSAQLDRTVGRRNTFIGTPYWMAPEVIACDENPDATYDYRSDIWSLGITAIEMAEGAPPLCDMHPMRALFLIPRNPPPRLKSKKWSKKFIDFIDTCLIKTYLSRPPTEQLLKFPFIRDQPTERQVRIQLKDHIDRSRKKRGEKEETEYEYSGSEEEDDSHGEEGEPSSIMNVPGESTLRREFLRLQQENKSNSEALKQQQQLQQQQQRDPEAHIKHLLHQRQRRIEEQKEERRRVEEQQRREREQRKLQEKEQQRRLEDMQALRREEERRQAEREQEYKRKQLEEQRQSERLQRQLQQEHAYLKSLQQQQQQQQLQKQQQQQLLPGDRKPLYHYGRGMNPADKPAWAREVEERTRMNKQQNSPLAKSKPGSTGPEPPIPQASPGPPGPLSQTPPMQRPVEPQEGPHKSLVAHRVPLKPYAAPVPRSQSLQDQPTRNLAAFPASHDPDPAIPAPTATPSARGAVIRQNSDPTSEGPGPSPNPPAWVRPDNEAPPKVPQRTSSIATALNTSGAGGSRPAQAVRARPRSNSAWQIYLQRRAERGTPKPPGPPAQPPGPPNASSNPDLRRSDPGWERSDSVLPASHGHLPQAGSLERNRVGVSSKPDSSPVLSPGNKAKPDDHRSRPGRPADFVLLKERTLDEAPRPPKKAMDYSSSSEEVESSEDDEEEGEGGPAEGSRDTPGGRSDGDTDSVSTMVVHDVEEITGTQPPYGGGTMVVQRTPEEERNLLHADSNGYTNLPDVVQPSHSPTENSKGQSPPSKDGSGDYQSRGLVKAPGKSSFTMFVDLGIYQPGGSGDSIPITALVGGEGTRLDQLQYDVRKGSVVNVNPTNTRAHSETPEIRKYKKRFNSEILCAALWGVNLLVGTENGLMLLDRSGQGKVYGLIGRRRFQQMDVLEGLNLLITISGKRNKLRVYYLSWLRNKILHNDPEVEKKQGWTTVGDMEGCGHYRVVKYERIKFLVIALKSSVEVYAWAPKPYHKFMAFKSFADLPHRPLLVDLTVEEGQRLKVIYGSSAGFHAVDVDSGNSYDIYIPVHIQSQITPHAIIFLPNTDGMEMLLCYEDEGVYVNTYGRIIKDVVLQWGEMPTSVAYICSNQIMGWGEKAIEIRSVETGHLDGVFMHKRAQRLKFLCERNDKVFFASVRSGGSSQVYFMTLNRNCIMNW
Sequence of Mitogen-activated protein kinase kinase kinase 9 (Homo sapiens) (P80192 whole entry, looked up): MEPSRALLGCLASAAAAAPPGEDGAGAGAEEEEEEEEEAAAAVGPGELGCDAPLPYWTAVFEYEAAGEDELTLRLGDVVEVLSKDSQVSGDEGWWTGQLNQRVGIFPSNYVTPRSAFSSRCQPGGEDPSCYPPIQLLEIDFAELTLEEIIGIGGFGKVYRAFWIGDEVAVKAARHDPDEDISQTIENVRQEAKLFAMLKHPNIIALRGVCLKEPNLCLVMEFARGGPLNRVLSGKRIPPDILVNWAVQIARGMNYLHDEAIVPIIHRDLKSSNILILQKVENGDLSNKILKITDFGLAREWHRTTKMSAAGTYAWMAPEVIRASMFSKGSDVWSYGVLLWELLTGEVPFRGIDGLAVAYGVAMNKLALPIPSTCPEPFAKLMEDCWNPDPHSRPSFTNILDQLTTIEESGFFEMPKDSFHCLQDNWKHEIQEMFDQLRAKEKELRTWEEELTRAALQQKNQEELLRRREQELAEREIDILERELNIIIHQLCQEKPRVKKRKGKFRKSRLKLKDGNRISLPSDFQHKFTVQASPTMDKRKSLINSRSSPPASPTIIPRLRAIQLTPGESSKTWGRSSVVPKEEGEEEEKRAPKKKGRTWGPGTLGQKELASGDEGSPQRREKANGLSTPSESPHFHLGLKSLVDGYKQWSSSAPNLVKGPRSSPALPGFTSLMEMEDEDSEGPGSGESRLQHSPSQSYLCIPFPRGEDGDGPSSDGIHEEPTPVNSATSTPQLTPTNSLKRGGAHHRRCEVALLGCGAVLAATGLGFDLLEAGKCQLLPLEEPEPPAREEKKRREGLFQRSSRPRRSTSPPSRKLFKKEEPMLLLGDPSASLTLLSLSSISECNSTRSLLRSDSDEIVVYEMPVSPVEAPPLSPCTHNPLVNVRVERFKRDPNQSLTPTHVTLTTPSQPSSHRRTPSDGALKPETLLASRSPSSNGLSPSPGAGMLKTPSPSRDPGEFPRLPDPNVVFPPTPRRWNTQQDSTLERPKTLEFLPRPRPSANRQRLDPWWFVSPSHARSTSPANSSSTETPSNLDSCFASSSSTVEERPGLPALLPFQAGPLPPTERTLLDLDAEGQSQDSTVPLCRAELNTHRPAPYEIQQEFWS
Sequence of Dual specificity mitogen-activated protein kinase kinase 1 (Homo sapiens) (Q02750 whole entry): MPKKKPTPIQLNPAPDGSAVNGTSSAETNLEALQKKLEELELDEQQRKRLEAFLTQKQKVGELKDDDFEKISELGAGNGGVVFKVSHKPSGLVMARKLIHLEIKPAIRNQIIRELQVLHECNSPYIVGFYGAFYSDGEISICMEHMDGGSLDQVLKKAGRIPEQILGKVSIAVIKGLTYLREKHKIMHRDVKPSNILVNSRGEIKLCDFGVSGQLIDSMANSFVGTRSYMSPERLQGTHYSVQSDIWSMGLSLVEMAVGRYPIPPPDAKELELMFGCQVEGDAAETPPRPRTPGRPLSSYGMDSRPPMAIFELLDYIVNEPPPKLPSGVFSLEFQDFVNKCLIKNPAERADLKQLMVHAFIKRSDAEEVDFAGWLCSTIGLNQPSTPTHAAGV
Sequence of Serine/threonine-protein kinase MARK1 (Homo sapiens) (Q9P0L2 whole entry, looked up): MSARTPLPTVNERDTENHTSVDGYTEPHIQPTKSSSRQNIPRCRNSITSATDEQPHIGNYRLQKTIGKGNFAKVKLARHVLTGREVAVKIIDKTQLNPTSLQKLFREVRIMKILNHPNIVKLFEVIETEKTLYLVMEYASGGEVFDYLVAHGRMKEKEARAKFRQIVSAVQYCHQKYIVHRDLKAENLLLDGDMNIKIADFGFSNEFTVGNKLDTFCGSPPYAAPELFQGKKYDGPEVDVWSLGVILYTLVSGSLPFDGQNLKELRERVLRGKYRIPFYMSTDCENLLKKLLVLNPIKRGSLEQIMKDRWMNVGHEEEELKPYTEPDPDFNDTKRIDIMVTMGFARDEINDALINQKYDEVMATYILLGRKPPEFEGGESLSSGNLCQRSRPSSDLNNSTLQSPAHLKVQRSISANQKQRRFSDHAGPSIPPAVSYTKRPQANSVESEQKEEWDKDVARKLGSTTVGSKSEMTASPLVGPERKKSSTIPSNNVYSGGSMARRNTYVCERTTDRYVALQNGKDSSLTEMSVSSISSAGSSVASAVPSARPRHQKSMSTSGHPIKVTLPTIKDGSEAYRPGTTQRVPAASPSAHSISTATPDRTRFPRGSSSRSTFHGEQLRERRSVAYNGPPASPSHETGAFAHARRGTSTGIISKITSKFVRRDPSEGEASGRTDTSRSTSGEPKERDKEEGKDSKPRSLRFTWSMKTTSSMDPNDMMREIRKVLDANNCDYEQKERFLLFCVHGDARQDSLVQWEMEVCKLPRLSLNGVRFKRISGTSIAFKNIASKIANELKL
Sequence of MAP kinase-activated protein kinase 2 (Homo sapiens) (P49137 whole entry, looked up): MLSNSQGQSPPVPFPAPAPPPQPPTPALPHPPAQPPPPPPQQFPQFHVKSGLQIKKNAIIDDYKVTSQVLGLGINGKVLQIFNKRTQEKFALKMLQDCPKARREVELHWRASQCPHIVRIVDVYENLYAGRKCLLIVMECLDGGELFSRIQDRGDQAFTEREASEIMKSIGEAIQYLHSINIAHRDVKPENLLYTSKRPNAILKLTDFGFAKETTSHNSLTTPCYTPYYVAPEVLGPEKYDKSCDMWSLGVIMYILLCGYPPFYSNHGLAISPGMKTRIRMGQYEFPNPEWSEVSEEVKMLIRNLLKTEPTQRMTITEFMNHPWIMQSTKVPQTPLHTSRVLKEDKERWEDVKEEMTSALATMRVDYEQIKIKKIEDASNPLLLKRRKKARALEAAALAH
Sequence of MAP kinase-activated protein kinase 3 (Homo sapiens) (Q16644 whole entry, looked up): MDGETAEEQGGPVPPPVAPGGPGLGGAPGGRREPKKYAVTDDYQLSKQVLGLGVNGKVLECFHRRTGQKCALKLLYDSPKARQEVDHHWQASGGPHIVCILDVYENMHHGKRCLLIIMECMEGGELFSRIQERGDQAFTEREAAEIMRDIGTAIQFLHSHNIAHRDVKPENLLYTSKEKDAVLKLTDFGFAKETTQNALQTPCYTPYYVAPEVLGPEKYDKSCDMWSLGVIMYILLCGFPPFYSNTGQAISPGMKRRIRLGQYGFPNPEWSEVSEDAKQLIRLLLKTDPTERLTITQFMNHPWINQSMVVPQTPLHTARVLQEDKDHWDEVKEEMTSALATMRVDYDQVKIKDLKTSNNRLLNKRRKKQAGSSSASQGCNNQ
Sequence of Maternal embryonic leucine zipper kinase (Homo sapiens) (Q14680 whole entry, looked up): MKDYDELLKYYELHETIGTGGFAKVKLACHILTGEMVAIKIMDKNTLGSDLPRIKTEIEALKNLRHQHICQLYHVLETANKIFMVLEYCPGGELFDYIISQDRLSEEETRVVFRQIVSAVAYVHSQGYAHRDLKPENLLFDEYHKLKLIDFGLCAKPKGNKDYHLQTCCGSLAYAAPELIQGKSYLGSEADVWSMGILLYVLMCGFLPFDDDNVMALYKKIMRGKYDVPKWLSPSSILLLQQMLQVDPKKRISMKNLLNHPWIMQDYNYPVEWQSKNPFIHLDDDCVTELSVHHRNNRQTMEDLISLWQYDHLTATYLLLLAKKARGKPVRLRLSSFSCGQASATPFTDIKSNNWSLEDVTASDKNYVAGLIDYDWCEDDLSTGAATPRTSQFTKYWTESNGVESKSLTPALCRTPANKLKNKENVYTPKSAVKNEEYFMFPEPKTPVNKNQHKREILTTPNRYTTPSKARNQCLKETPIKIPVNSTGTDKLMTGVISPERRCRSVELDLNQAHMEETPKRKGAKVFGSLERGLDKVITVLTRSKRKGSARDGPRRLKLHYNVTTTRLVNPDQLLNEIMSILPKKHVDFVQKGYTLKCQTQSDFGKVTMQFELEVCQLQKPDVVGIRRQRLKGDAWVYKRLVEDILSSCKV

Consider `CCC(=O)Nc1ccc2ncnc(Nc3cccc(Br)c3)c2c1`, for which the residual activity stood at 95% in assay [1]; 88% in assay [2]; 84% in assay [3]; 90% in [4]; 93% in assay [5]; 92% in assay [6]. Besides, the residual activity in [7] is 90%; in assay [8], 96%; in assay [9], 83%; in assay [10] it was 82%; in assay [11], 77%; in [12], 108%. Further, the residual activity in [13] was 94%; in [14], 89%; in assay [15], 68%; in assay [16], 82%; in [17], 89%; in assay [18], 78%. For the same compound, the residual activity amounted to 109% in assay [19] and 101% in assay [20].
Turning to `CC(C)n1cnc2c(NCc3ccccc3)nc(NCCCO)nc21`, the residual activity was 90% in [1]; 80% in assay [2]; 81% in assay [3]; 81% in assay [4]; 103% in assay [5]; 110% in assay [6]. Moreover, the residual activity in assay [7] turned out to be 86%; in assay [8], 77%; in [9] it was 108%; in assay [10], 100%; in assay [11] it was 94%; in assay [12], 74%. Further, the residual activity in [13] is 91%; in assay [14], 75%; in assay [15], 93%; in assay [16] it was 74%; in [17] it was 97%; in assay [18], 73%. The values for the residual activity in [19] and in assay [20] were 86% and 83%, respectively.
Take `CN(C)c1ccc(/C=C2\C(=O)Nc3ccccc32)cc1`: the residual activity in [1] is 93%; in assay [2], 94%; in assay [3] it was 83%; in assay [4] it was 49%; in assay [5], 114%; in assay [6] it was 73%. The residual activity in [7] is 49%; in assay [8], 26%; in assay [9], 82%; in assay [10] it was 30%; in assay [11] it was 97%; in assay [12] it was 91%. For the same compound, the residual activity in [13] amounted to 91%; in assay [14] it was 84%; in [15], 77%; in assay [16], 56%; in [17] it was 39%; in [18] it was 16%. Moreover, the residual activity in assay [19] amounted to 113%; in assay [20] it was 105%.
As for `O=C1c2ccccc2-[n+]2ccc3c([nH]c4ccccc43)c21`, the residual activity in [1] stood at 98%; in [2] it was 89%; in assay [3] it was 80%; in [4] it was 77%; in assay [5] it was 97%; in assay [6], 110%. Further, the residual activity worked out at 85% in assay [7]; 67% in assay [8]; 99% in assay [9]; 87% in assay [10]; 109% in [11]; 92% in assay [12]. In addition, the residual activity was found to be 91% in assay [13]; 97% in assay [14]; 95% in [15]; 79% in assay [16]; 91% in assay [17]; 83% in [18]. The residual activity was found to be 100% in assay [19] and 86% in assay [20].
`NC(=O)c1ccc2[nH]c(-c3ccc(Oc4ccc(Cl)cc4)cc3)nc2c1`: the residual activity was found to be 126% in [1]; 127% in assay [2]; 85% in assay [3]; 70% in assay [4]; 91% in assay [5]; 111% in [6]. Further, the residual activity in assay [7] came to 91%; in [8] it was 83%; in [9], 91%; in [10] it was 66%; in assay [11] it was 91%; in [12] it was 94%. In addition, the residual activity in [13] stood at 94%; in assay [14], 103%; in assay [15], 93%; in assay [16] it was 96%; in assay [17], 89%; in [18] it was 34%. Moreover, the residual activity turned out to be 113% in assay [19] and 127% in assay [20].
Take `COc1ccc(CNc2nc(N(CCO)CCO)nc3c2ncn3C(C)C)cc1`: the residual activity in [1] was 81%; in [2], 98%; in assay [3], 85%; in [4], 72%; in assay [5], 103%; in assay [6], 120%. Besides, the residual activity in [7] came out at 77%; in assay [8] it was 38%; in [9], 103%; in [10] it was 92%; in [11], 102%; in assay [12] it was 100%. The residual activity in assay [13] is 86%; in assay [14], 95%; in assay [15], 108%; in assay [16] it was 68%; in assay [17] it was 82%; in assay [18], 41%. The results for the residual activity in assay [19] and in assay [20] were 108% and 89%, respectively.
With `c1ccc2c(-c3ccncc3)c[nH]c2c1`, the residual activity in assay [1] is 94%; in assay [2], 101%; in [3], 81%; in [4] it was 77%; in assay [5] it was 87%; in [6] it was 75%. Moreover, the residual activity was 91% in assay [7]; 76% in assay [8]; 85% in assay [9]; 43% in assay [10]; 77% in assay [11]; 93% in assay [12]. Further, the residual activity in assay [13] worked out at 101%; in assay [14], 94%; in assay [15], 72%; in assay [16], 66%; in [17], 74%; in assay [18] it was 60%.

For the origin of these results see ChEMBL document CHEMBL2218924, “A broad activity screen in support of a chemogenomic map for kinase signalling research and drug discovery” (Biochem J, 2013).
